Shown are actives, neighbours in structure and some others; about 2.2% of the full set was active somewhere.
ADAM17 inh: inhibitors of human ADAM17. inhibition, % at 6.95 µM. actives 0.83% (n = 370,000). recombinant ADAM17, EDANS/DABCYL FRET peptide cleavage. P78536;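 active = inhibition above the mean of compounds lying between control limits plus 3 SD, set per campaign, cut at about 8.5% in these data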
ADAM10 inh: inhibitors of human ADAM10 | recombinant ADAM10, EDANS/DABCYL FRET peptide cleavage, 3 h | inhibition, % at 7 µM | actives 0.62% (n = 370,000) | O14672;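 active = inhibition above a per-campaign cutoff equal to the mean of compounds falling between control-based bounds plus 3 SD, cut at about 20% in these data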
Target sequence (O14672 214-748 limits assumed): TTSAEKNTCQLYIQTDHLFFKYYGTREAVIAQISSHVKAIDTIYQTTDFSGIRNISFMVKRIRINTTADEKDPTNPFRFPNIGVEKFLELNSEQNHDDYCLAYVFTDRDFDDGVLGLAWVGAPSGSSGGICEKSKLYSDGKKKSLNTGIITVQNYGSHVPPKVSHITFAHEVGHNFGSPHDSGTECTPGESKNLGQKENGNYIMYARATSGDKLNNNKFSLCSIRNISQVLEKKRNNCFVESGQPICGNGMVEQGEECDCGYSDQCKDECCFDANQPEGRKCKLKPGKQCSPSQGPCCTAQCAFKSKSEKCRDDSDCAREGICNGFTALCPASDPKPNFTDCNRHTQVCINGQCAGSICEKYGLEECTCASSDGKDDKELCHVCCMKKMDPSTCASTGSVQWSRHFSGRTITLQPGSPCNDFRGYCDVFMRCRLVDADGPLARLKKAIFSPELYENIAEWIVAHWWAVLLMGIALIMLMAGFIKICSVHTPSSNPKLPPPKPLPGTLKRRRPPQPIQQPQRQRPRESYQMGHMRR
proKLK7 act: proKLK7 (human) activation, primary screen. P49862. purified proKLK7, EDANS-DABCYL substrate fluorescence; 100% is mature enzyme control, 0% vehicle. activation, % at 7 µM. actives 0.9% (n = 370,000). AID 652039;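 active = activation above the mean of all tested compounds plus 3 SD, computed per campaign excluding outliers beyond control limits, cut at about 13% in these data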
NPR1 activator: GC-A (human) enzyme activation. P16066. HEK293 GC-A cells, cGMP TR-FRET, EC30 ANP; 0% at EC30 ANP, 100% saturating ANP. activation, % at 10 µM. actives 0.14% (n = 370,000). AID 1671463; in the data active = activation above about 40%
GC-B act: GC-B (human) receptor activation | activation, % at 10 µM | P20594 | HEK293-GC-B cells, CNP EC30, cGMP TR-FRET; 0% at EC30 CNP, 100% saturating CNP | actives 0.11% (n = 370,000) | AID 1920062;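 active = activation at 10 µM reaching about 35% in either raw or pattern-adjusted values, limit read from the data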
proKLK7 act conf: confirmation of human kallikrein-7 zymogen activators; actives 68% (n = 3,200); AID 686949; shares compounds with proKLK7 act; purified proKLK7, EDANS-DABCYL substrate fluorescence; scaled: vehicle 0, mature enzyme 100; activation, % at 7 µM;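 active = activation, as change over the incubation, above the mean of all tested compounds plus 3 SD, cut at about 13% in these data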
EDANS interfere: counter-screen for kallikrein-7 activators: EDANS-DABCYL optical interference. shares compounds with proKLK7 act. actives 80% (n = 3,200). EDANS-DABCYL substrate fluorescence interference, no enzyme, 4 h; solvent 0%, active enzyme control 100%. activation, % at 7 µM;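 active = activation above the all-compound mean plus 3 SD, ignoring values outside control-based bounds, cut at about 4.8% in these data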;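 note: value is the 4 h activation minus the activation read at time zero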
EDANS interf: EDANS fluorescence interference in dose response, no enzyme. shares compounds with proKLK7 act. EDANS-DABCYL peptide fluorescence interference. EC50, µM. actives 20% (n = 250). AID 720493;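 active = compounds that raise the fluorescence signal in this interference counterscreen, with EC50 at or below 10 µM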;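 note: intact quenched peptide substrate alone read at 355 nm excitation and 520 nm emission; signal is fluorescence gain from T0 to T4 after four hours at room temperature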
Large screens that a line does not name were inactive (follow-up assays come after a bar, where shown); ! = not active in a repeat.

COc1ccc(C2=NCCc3cc(OC)c(OC)cc32)cc1OC	proKLK7 act 17 | proKLK7 act conf inactive | EDANS interfere 11
COC(=O)C1CN(Cc2cn(CCC3OCCO3)nn2)CCS(=O)(=O)N1Cc1ccc(Cl)cc1 (configuration not stated)	none
COc1ccccc1NS(=O)(=O)c1cccc(C(=O)N/N=C/c2ccc(OCC(=O)O)cc2)c1	none
CCCc1cc(=O)oc2c(CN3CCN(C)CC3)c(O)ccc12	proKLK7 act 46 | proKLK7 act conf 66 | EDANS interfere 75
NS(=O)(=O)c1ccc(N2N=C(c3ccccc3)CC2c2ccccc2)cc1 (configuration not stated)	none
O=C(c1ccccc1)N1CCC(Oc2cccnc2)CC1	none
Cc1[nH]c2ccccc2c1CCN(Cc1cccs1)C(=O)Nc1cccc2c1OCO2	none
CCN1CCN(Cc2c(O)ccc3c2O/C(=C\C=C\c2ccccc2)C3=O)CC1	none
Cc1cc(C)nc(N2CCN(C(=O)CSc3nc4ccccc4nc3N3CC(C)OC(C)C3)CC2)n1 (configuration not stated)	none
O=S(=O)(CC1NCc2ccccc21)NCCc1ccccc1 (configuration not stated)	none
CC(C)C[C@H]1COc2cc(Br)ccc2S(=O)(=O)N1Cc1cn(Cc2ccc(F)cc2)nn1	none
CCCCN(C)C1=Nc2cccc3cccc1c23	proKLK7 act 60 | proKLK7 act conf inactive | EDANS interfere 12
COC(CNC(=O)[C@H](Cc1c[nH]c2ccccc12)NC1(C(=O)NC(c2ccccc2)c2ccccc2)CCCCC1)OC	none (no result: proKLK7 act)
CNc1cncc(-c2ccc(OC)cc2)n1	proKLK7 act 25.3 | proKLK7 act conf 49.0 | EDANS interfere 40.6 | EDANS interf inactive
COc1cccc(Nc2ccc(C(=O)O)cc2N)c1	proKLK7 act 30.3 | proKLK7 act conf inactive | EDANS interfere inactive
COc1ccc(N2CCN(CCCNC(=O)CCc3cccc(Cl)c3)CC2)cc1	none
Cc1sc(-c2ccncc2)nc1OC(=O)c1ccccc1	proKLK7 act 19 | proKLK7 act conf 34 | EDANS interfere 29
Cc1ccc2nc(NCCCO)nc(-c3ccccc3)c2c1	none
C[C@@H]1COc2cc(Br)ccc2S(=O)(=O)N1Cc1cn(CCC2OCCO2)nn1	none
Cc1cc(=O)oc2c3c(cc(OCC(=O)N[C@@H](C)C(=O)O)c12)OC(C)(C)CC3	proKLK7 act 63.9 | proKLK7 act conf 62.0 | EDANS interfere 73.3
Cc1ccc(-n2c(SCc3cccc4ccccc34)nnc2-c2ccccn2)cc1	none
CC(C1=CCCCC1)c1cnn(C)c1 (configuration not stated)	none
N=c1c(C(=O)NCC2CCCO2)cc2c(=O)n3ccccc3nc2n1Cc1ccccc1 (configuration not stated)	proKLK7 act 118.0 | proKLK7 act conf 23.7 | EDANS interfere 22.8
CCOC(=O)c1nn(-c2ccc3c(c2)CCN3C(C)=O)cc1O	proKLK7 act 175 | proKLK7 act conf inactive | EDANS interfere 19
COc1ccc([C@H]2OC(=O)C[C@H]2C(=O)N2CCCC2)cc1OC	none
COc1ccc(C2=NCCc3cc(OC)c(OC)cc32)cc1	proKLK7 act 30 | proKLK7 act conf inactive | EDANS interfere 13
CC(C)C[C@H]1COc2cc(N3CCSCC3)ccc2S(=O)(=O)N1C	none
O=C(Nc1ccc(-c2nc3ccccc3[nH]2)cc1)c1cccc(N2C(=O)CCC2=O)c1	proKLK7 act 127 | proKLK7 act conf 167 | EDANS interfere 171
Cc1ccc(C)c(-c2nc3ccc(N)cc3[nH]2)c1	none
CCOC(=O)C1CCCN(C(=O)c2cnn3c(C(F)(F)F)cc(-c4ccccc4)nc23)C1 (configuration not stated)	none
COC(=O)[C@@H]1[C@H](O[Si](C)(C)C(C)(C)C)C2OC2C[C@H]1S(=O)(=O)c1ccccc1 (some centres not stated)	none (no result: proKLK7 act)
CCOC(=O)c1c(-c2ccccc2)oc2ccc(OCC(O)CN(C)C)cc12 (configuration not stated)	proKLK7 act 17 | proKLK7 act conf inactive | EDANS interfere inactive
COc1ccc(-c2nc3ccccc3[nH]2)cc1	none
O=C(OCc1cn(Cc2cccc(F)c2)nn1)N1CCCCC1	none
Cc1ccc2[nH]c(=O)c(C(c3nnnn3CC3CCCO3)N3CCc4ccccc4C3)cc2c1 (configuration not stated)	none
Cc1cc(NCCCn2ccnc2)n2c(nc3ccccc32)c1C#N	proKLK7 act 17 | proKLK7 act conf 54 | EDANS interfere 72
COc1ccc(CCNC(=O)c2sc(=S)n(C)c2N)cc1	proKLK7 act 15 | proKLK7 act conf 15 | EDANS interfere 13
COc1ccc(-c2cc(C(=O)N(C)CC(=O)Nc3ccccc3C(F)(F)F)c3ccccc3n2)cc1OC	proKLK7 act 14 | proKLK7 act conf inactive | EDANS interfere 9.0
Cn1ccc2c(-c3cccc(C=O)c3)cc3c(c21)C1CCC3O1 (configuration not stated)	proKLK7 act 17.4 | proKLK7 act conf 15.3 | EDANS interfere 13.8
Nc1c2ccccc2nc2ccccc12	proKLK7 act 14.3! | proKLK7 act conf 51.9 | EDANS interfere 71.2
COc1ccc2cc(CN(CCCN3CCOCC3)Cc3nnnn3C3CCCC3)c(=O)[nH]c2c1	proKLK7 act 16 | proKLK7 act conf inactive | EDANS interfere inactive
CSCCC(NS(=O)(=O)c1ccccc1)C(=O)OCc1cc(=O)oc2cc(O)ccc12 (configuration not stated)	proKLK7 act 435.4 | proKLK7 act conf 497.9 | EDANS interfere 529.0
CCN(CC)CCCNC(=O)CSc1nc2cccnc2n1C	none
COc1ccc2ccccc2c1C=NNC(=O)c1cc(-c2ccc(C)c(C)c2)n[nH]1	proKLK7 act 48.6 | proKLK7 act conf 21.7 | EDANS interfere 15.1 | EDANS interf inactive
c1ccc(CCNc2ccc3ncc(-c4cccc5ccccc45)n3n2)nc1	none
CCNC(=O)COC(=O)CCC(=O)c1ccc(F)cc1	none
CCC(=O)Oc1ccc2c(c1)OC1(OC(C)=O)OC(C)CC1=C2C (configuration not stated)	proKLK7 act 297 | proKLK7 act conf 610 | EDANS interfere 615

High-throughput results (PubChem)
